Results published in PubChem BioAssay (EPA / NIEHS).
Some compounds were tested as several samples or in several runs, with calls that do not always agree. Active and inactive are the calls of the source. Rule for the calls: active = hit-call score of the fitted dose curve at least 0.9, where 1 is the maximum; inactive = score below 0.9.

Key:
Conditions in all cases: mRNA level, 48 h; actives raise or lower the signal
[1] = read-out: Tumor necrosis factor receptor superfamily member 6 (Homo sapiens) (UniProt P25445); test: LTEA_HepaRG_FAS: Life Technologies and Expression Analysis (LTEA) Assay for Fas cell surface death receptor (FAS) using HepaRG (AID 2283447)
Outline: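 Differentiated human HepaRG cells, pre-cultured 48 h, were exposed in duplicate for 48 h to 8-point half-log concentrations (top 100 uM, 0.5% DMSO) in serum-free induction medium; FAS mRNA measured by qRT-PCR, normalized to ACTB/GAPDH/POLR2A, bidirectional fit versus DMSO.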

[2] = read-out: Cyclin D2 (CCND2), CCND2 (gene 894); test: LTEA_HepaRG_CCND2: Life Technologies and Expression Analysis (LTEA) Assay for Cyclin D2 (CCND2) using HepaRG (AID 2283449);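 note: CCND2 transcript measured by TaqMan qRT-PCR and normalised to three housekeeping genes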
Outline: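 Differentiated human HepaRG cells were exposed for 48 h in serum-free induction medium to eight half-log concentrations topping at 100 uM (0.5% DMSO vehicle). CCND2 mRNA was quantified by TaqMan qRT-PCR, normalised to ACTB, GAPDH and POLR2A, and fitted bidirectionally against DMSO.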

[3] = read-out: Cyclin Dependent Kinase Inhibitor 1A (CDKN1A), CDKN1A (gene 1026); test: LTEA_HepaRG_CDKN1A: Life Technologies and Expression Analysis (LTEA) Assay for Cyclin Dependent Kinase Inhibitor 1A (CDKN1A) using HepaRG (AID 2283450)
Outline: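 Gain or loss of CDKN1A transcript is scored by bidirectional fitting against 0.5% DMSO vehicle. Human HepaRG cultures receive chemicals for 48 h across an 8-point series peaking at 100 uM; expression comes from qRT-PCR.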

[4] = read-out: Cyclin D1 (CCND1), CCND1 (gene 595); test: LTEA_HepaRG_CCND1: Life Technologies and Expression Analysis (LTEA) Assay for Cyclin D1 (CCND1) using HepaRG (AID 2283451)
Outline: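 Expression change is measured by qRT-PCR in HepaRG cells after 48 h treatment across eight concentrations topping at 100 uM, with duplicate wells and DMSO (0.5%) serving as baseline for bidirectional fitting.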

[5] = read-out: flavin-containing dimethylaniline monooxygenases 3 (FMO3), FMO3 (gene 2328); test: LTEA_HepaRG_FMO3: Life Technologies and Expression Analysis (LTEA) Assay for flavin-containing dimethylaniline monooxygenases 3 (FMO3) using HepaRG (AID 2283453)
Outline: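 HepaRG, 48 h exposure, 8-pt half-log series from 100 uM, 0.5% DMSO vehicle, duplicates; FMO3 transcript by Fluidigm TaqMan qRT-PCR, housekeeping-normalized; gain/loss fit vs DMSO.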

[6] = read-out: Cytochrome P450 (CYP1A1), CYP1A1 (gene 1543); test: LTEA_HepaRG_CYP1A1: Life Technologies and Expression Analysis (LTEA) Assay for Cytochrome P450 (CYP1A1) using HepaRG (AID 2283454)
Outline: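 Using HepaRG cultures with 0.5% DMSO as vehicle, eight-concentration exposures (max 100 uM) lasted 48 h. Transcript levels were measured by TaqMan qRT-PCR and normalized to ACTB, GAPDH and POLR2A.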

[7] = read-out: CFLAR gene, CFLAR (gene 8837); test: LTEA_HepaRG_CFLAR: Life Technologies and Expression Analysis (LTEA) Assay for CFLAR gene using HepaRG (AID 2283455)
Outline: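 HepaRG cells were plated for 48 h, switched to serum-free induction medium, then exposed in duplicate for 48 h to 8 concentrations (top 100 uM, half-log steps, 0.5% DMSO). CFLAR mRNA was measured by qRT-PCR, normalized to ACTB, GAPDH and POLR2A.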

[8] = read-out: Forkhead box O3 (FOXO3), FOXO3 (gene 2309); test: LTEA_HepaRG_FOXO3: Life Technologies and Expression Analysis (LTEA) Assay for Forkhead box O3 (FOXO3) using HepaRG (AID 2283459)
Outline: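 Differentiated human HepaRG cells in serum-free induction medium were exposed in duplicate for 48 h to eight half-log concentrations up to 100 uM in 0.5% DMSO. FOXO3 mRNA was quantified by qRT-PCR, normalized to ACTB, GAPDH and POLR2A, with bidirectional fitting versus DMSO.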

[9] = read-out: ABC Transporter (ABCB1), ABCB1 (gene 5243); test: LTEA_HepaRG_ABCB1: Life Technologies and Expression Analysis (LTEA) Assay for ABC Transporter (ABCB1) using HepaRG (AID 2283460)
Outline: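 Differentiated human HepaRG cells, plated 48 h then switched to serum-free induction medium, were exposed in duplicate to eight half-log concentrations up to 100 uM in 0.5% DMSO for 48 h. ABCB1 mRNA was measured by TaqMan qRT-PCR, normalized to ACTB/GAPDH/POLR2A.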

[10] = read-out: growth arrest and DNA damage 45 (GADD45B), GADD45B (gene 4616); test: LTEA_HepaRG_GADD45B: Life Technologies and Expression Analysis (LTEA) Assay for growth arrest and DNA damage 45 (GADD45B) using HepaRG (AID 2283461)
Outline: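 Human HepaRG monolayers receive chemicals for 48 h at eight half-log concentrations, highest 100 uM, in 0.5% DMSO. Expression is measured by TaqMan qRT-PCR and normalized to ACTB, GAPDH and POLR2A.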

[11] = read-out: ABC Transporter (ABCC3), ABCC3 (gene 8714); test: LTEA_HepaRG_ABCC3: Life Technologies and Expression Analysis (LTEA) Assay for ABC Transporter (ABCC3) using HepaRG (AID 2283462)
Outline: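 Transcriptional change of ABCC3 in HepaRG after 48 h treatment, determined by qRT-PCR normalized to endogenous controls. Concentrations spanned eight half-log steps to 100 uM in 0.5% DMSO.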

[12] = read-out: ABC Transporter (ABCB11), ABCB11 (gene 8647); test: LTEA_HepaRG_ABCB11: Life Technologies and Expression Analysis (LTEA) Assay for ABC Transporter (ABCB11) using HepaRG (AID 2283463)
Outline: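 Differentiated human HepaRG cells were exposed for 48 h in serum-free induction medium to eight half-log concentrations up to 100 uM in 0.5% DMSO. ABCB11 mRNA was quantified by qRT-PCR, normalized to ACTB, GAPDH and POLR2A, and fitted bidirectionally versus DMSO.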

[13] = read-out: ABC Transporter (ABCC2), ABCC2 (gene 1244); test: LTEA_HepaRG_ABCC2: Life Technologies and Expression Analysis (LTEA) Assay for ABC Transporter (ABCC2) using HepaRG (AID 2283464)
Outline: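 After plating and 48 h culture, HepaRG medium is replaced with serum-free induction medium and chemicals are added (8 concentrations, max 100 uM, 0.5% DMSO) for 48 h. Total RNA then undergoes qRT-PCR for ABCC2 with housekeeping normalization.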

[14] = read-out: catalase (CAT), CAT (gene 847); test: LTEA_HepaRG_CAT: Life Technologies and Expression Analysis (LTEA) Assay for catalase (CAT) using HepaRG (AID 2283452)
Outline: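 Differentiated HepaRG cells in serum-free induction medium were dosed 48 h in duplicate, eight half-log concentrations from 100 uM in 0.5% DMSO. Transcript measured by TaqMan qRT-PCR, normalised to ACTB/GAPDH/POLR2A, fitted bidirectionally against DMSO.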

[15] = read-out: growth arrest and DNA damage 45 (GADD45A), GADD45A (gene 1647); test: LTEA_HepaRG_GADD45A: Life Technologies and Expression Analysis (LTEA) Assay for growth arrest and DNA damage 45 (GADD45A) using HepaRG (AID 2283458)
Outline: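 Differentiated HepaRG cells were exposed in duplicate for 48 h in serum-free induction medium to 8-point half-log concentrations up to 100 uM in 0.5% DMSO. GADD45A mRNA was measured by TaqMan qRT-PCR, normalized to ACTB, GAPDH and POLR2A, with bidirectional fitting versus DMSO.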

CCOC(=O)COc1cc(-n2ncc(C(F)(F)F)c(C)c2=O)c(F)cc1Cl
outcome [1]: inactive | outcome [2]: inactive | outcome [3]: inactive | outcome [4]: inactive | outcome [5]: inactive | AC50 [6]: 50 µM (active) | outcome [7]: inactive | outcome [8]: inactive | outcome [9]: inactive | outcome [10]: inactive | outcome [11]: inactive | outcome [12]: inactive | outcome [13]: inactive

O=C(O)c1ccccc1
outcome [1]: inactive | outcome [2]: inactive | outcome [3]: inactive | outcome [4]: inactive | outcome [14]: inactive | outcome [5]: inactive | AC50 [6]: 51.2 µM (active) | outcome [6]: inactive | outcome [7]: inactive | outcome [15]: inactive | outcome [8]: inactive | outcome [9]: inactive | outcome [10]: inactive | outcome [11]: inactive | outcome [12]: inactive | outcome [13]: inactive

COCCO
outcome [3]: inactive | outcome [4]: inactive | outcome [14]: inactive | outcome [5]: inactive | outcome [6]: inactive | outcome [7]: inactive | outcome [8]: inactive | outcome [9]: inactive | outcome [10]: inactive | outcome [11]: inactive | outcome [12]: inactive | outcome [13]: inactive

COC(=O)CSc1cc(N=c2sc(=O)n3n2CCCC3)c(F)cc1Cl
outcome [1]: inactive | outcome [2]: inactive | outcome [3]: inactive | outcome [4]: inactive | outcome [5]: inactive | AC50 [6]: 64.9 µM (active) | outcome [7]: inactive | outcome [8]: inactive | AC50 [9]: 25.6 µM (active) | outcome [10]: inactive | outcome [11]: inactive | outcome [12]: inactive | AC50 [13]: 50 µM (active)

CCC(C)OC(=O)N1CCCCC1CCO (stereo unspecified)
outcome [1]: inactive | outcome [2]: inactive | outcome [3]: inactive | outcome [4]: inactive | outcome [14]: inactive | outcome [5]: inactive | AC50 [6]: 64 µM (active) | outcome [7]: inactive | outcome [8]: inactive | outcome [9]: inactive | outcome [10]: inactive | outcome [11]: inactive | outcome [12]: inactive | outcome [13]: inactive

COC(=O)c1ccc(I)cc1S(=O)(=O)NC(=O)Nc1nc(C)nc(OC)n1
outcome [1]: inactive | outcome [2]: inactive | outcome [3]: inactive | outcome [4]: inactive | outcome [5]: inactive | AC50 [6]: 62.4 µM (active) | outcome [7]: inactive | outcome [15]: inactive | outcome [8]: inactive | outcome [9]: inactive | outcome [10]: inactive | outcome [11]: inactive | outcome [12]: inactive | outcome [13]: inactive

OB(O)O
outcome [1]: inactive | outcome [2]: inactive | outcome [3]: inactive | outcome [4]: inactive | outcome [14]: inactive | outcome [5]: inactive | outcome [6]: inactive | outcome [7]: inactive | outcome [8]: inactive | outcome [9]: inactive | outcome [10]: inactive | outcome [11]: inactive | outcome [12]: inactive | outcome [13]: inactive
